Reference: PubChem BioAssay AID687020 (Broad Institute, 2013)
The whole screen tested about 1,400 compounds, of which about 100 (7.1%) were called active. The rule behind the calls is not given here. The list is a sample of the results. Entries that show only a call come without a potency. Potency and affinity values are given separately.

Experiment: viability loss in Vero cells – cell-based, plate reader, cherry-pick samples, cytotoxicity control, dose response (AID 687020);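 note: compounds incubated with cells for three days before luminescence read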
Settings: series mostly up to 19.5 µM

| SMILES | outcome |
| --- | --- |
| C/C=C/c1ccc([C@H]2[C@@H](CO)N(C(=O)C3CCC3)[C@@H]2CNC(=O)NC(C)C)cc1 | inactive |
| CC(O)(c1cccc(F)c1)c1nc(/C=C/c2ccccc2)cs1 (stereo unspecified) | inactive |
| CC(OC(=O)c1ccc(O)cc1)C(=O)Nc1nc(-c2ccccc2)cs1 (stereo unspecified) | inactive |
| COc1ccc(-c2csc(C(O)c3cccc(OC)c3)n2)cc1 (stereo unspecified) | inactive |
| N#Cc1cccc(-c2ccc(C3[C@@H]4CN(C(=O)c5cccnc5)C[C@H]3N4)cc2)c1 (stereo partly specified) | inactive |
| C[C@H](CO)N1C[C@H](C)[C@H](CN(C)C(=O)NC2CCCCC2)Oc2ccc(NC(=O)Cn3cnnn3)cc2C1=O | inactive |
| O=C(C1CCCCC1)N1C[C@H](O)[C@@H](n2cc(C3CC3)nn2)C[C@@H]1c1ccccc1 | inactive |
| CCCCCC(=O)N1C[C@@H](O)[C@H](n2cc(COC(=O)c3ccccc3)nn2)C[C@@H]1c1ccc(C)cc1 | inactive |
| CCc1c(C2CC2)ncn1Cc1cccc(-c2ccccc2)c1 | inactive |
| FC(F)(F)c1nc2ccccc2n1CCNc1nc(CN2CCCCC2)cs1 | inactive |
| CN(C)c1cccc(C(=O)Nc2cc(C(F)(F)F)ccc2-n2cnc3ccccc32)c1 | inactive |
| O=S1(=O)N[C@@H](Cc2ccccc2)COc2cc(N3CCOCC3)ccc21 | inactive |
| c1ccc(-c2cn(C[C@H]3CC[C@@H]([C@@H]4CC[C@H](Cn5cc(-c6ccccc6)nn5)O4)O3)nn2)cc1 | inactive |
| O=C(Cc1cccnc1)N[C@H]1CC[C@@H](CCn2cc(Cc3ccccc3)nn2)O[C@H]1CO | inactive |
| COc1ccc(S(=O)(=O)N[C@H]2CC[C@@H](CCNC(=O)CN3CCOCC3)O[C@H]2CO)cc1 | inactive |
| COc1ccc(NC(=O)N[C@@H]2CC[C@@H](CCNS(=O)(=O)c3cccc(Cl)c3)O[C@@H]2CO)cc1 | inactive |
| CCCCN(C(=O)c1ccc2c(c1)NC(=O)CS2)c1ccccc1 | inactive |
| O=C(OCc1ccccc1)N1CCCC2CC1c1ccccc12 (stereo unspecified) | inactive |
| CSCCC(NS(=O)(=O)c1cccs1)C(=O)NCc1ccccc1 (stereo unspecified) | inactive |
| COc1ccc(C)cc1NC(=O)C(c1ccccc1)N1CCN(CC(=O)N2CCOCC2)CC1 (stereo unspecified) | inactive |
| COc1ccc2c3c(n(C)c2c1)[C@H](CO)N(Cc1ccccc1F)CC31CCN(C(C)=O)CC1 | inactive |
| COCCNC(=O)CCC1CCN(Cc2ccc(-c3ccccc3)cc2)CC1 | inactive |
| CN1C(C(=O)NCc2ccc(OC(F)(F)F)cc2)CC2Cn3c(nc4ccccc43)C21 (stereo unspecified) | inactive |
| COc1cccc(CC(=O)OCC(=O)Nc2nnc(-c3ccccc3)o2)c1 | inactive |
| COc1ccc(C(CNS(=O)(=O)c2ccc(NC(C)=O)c(OC)c2)N2CCCC2)cc1 (stereo unspecified) | inactive |
| COc1ccc(C(CNC(=O)CCNC(=O)c2ccc(Br)cc2)N2CCOCC2)cc1 (stereo unspecified) | inactive |
